Assay results: ChEMBL document CHEMBL4513216, “Probing the Open Global Health Chemical Diversity Library for Multistage-Active Starting Points for Next-Generation Antimalarials” (ACS Infect Dis, 2020)
Out of some 65,000 compounds screened, about 2,100 (3.2%) showed an effect of 50% or more. The median lay at about -52%. The full list was thinned out, with strong results kept by preference.

Test system: Plasmodium falciparum
Assay: Screen against P. falciparum Asexual Blood Stage (ABS), at 5uM
Format: functional, Dd2
Details: tested at 5 uM

| Compound | INHIBITION |
| --- | --- |
| OC1CCN(c2ccnc(NCCc3ccccc3Cl)n2)C1 (centres undefined) | 61.6% |
| Cn1nc(C(=O)N2CCSCC2)cc1NC(=O)c1ccco1 | -104% |
| CCn1ccnc1CN1CCCN(C(=O)COC2CCCCC2)CC1 | -84.3% |
| O=C(O)c1ccccc1-c1ccc(CNC(=O)C2CCOCC2)cc1 | -63.2% |
| Cc1cccc(C)c1OC1CCN(Cc2ccn(C)c(=O)c2)CC1 | -30.1% |
| CN(C)C[C@@H]1CCC[C@@H]2CN(c3cccnc3)C[C@@H]21 | 56.4% |
| CC(C)Nc1nc(-c2ccccc2)nc2c1CCN(C(=O)C1CC1)CC2 | 27.8% |
| COCc1ccccc1CNCc1c(C(C)C)nn(C)c1N(C)C | 59.4% |
| CCCN1CCC(c2nc3ccc(NCc4ccccc4)cn3n2)CC1 | -1.75% |
| CC1(C)CC(n2cc3nc(N4CCOCC4)[nH]cc-3c2=O)CC(C)(C)N1 | -53.2% |
| N#Cc1cccc(OCCN2CCCC2C(=O)N2CCSCC2)c1 (centres undefined) | 51.9% |
| O=C1CCC2(CCN(Cc3ccc(F)cc3Cl)CC2)CN1CCO | -54% |
| CC(C)(CNC1CCCN(Cc2ccccn2)C1)CN1CCOCC1 (centres undefined) | -82.2% |
| CN(C)C1CC2(CCN(C(=O)C3(C#N)CC3)CC2)c2ccccc21 (centres undefined) | -28.5% |
| COc1ccc(CN2C[C@H](OCC3CCOCC3)[C@H]3COC[C@H]32)cc1 | -12.7% |
| Cn1cc(CNC2CCCOc3c(Cl)cccc32)cn1 (centres undefined) | 20.3% |
| Cc1cccc2c(CCNC(=O)NCC[S+](C)[O-])c[nH]c12 (centres undefined) | -103% |
| Cc1cc(C2CCCN2C(=O)CN2C(=O)OC(C)(C)C2=O)on1 (centres undefined) | -28.9% |
| Cc1ccc(C(=O)N2CCCCC2CN(C)C)cc1 (centres undefined) | -58.9% |
| OC(CNC1CCOCC1)c1cccc(OCc2ccccc2)c1 (centres undefined) | 53.2% |
| CN(C)CCCNC(=O)c1cc(-c2ccc3c(c2)CCO3)n[nH]1 | -55.4% |
| CC(C)C(NCc1ccc(Cn2cncn2)cc1)c1ccccc1 (centres undefined) | 50.1% |
| O=C(CCNC(=O)c1cccc(OC(F)F)c1)Nc1cccnc1 | -128% |
| O=C(NC1CCNC1)C1(N2CCCCC2)Cc2ccccc2C1 (centres undefined) | 33.8% |
| CN(CC(=O)Nc1cccnc1)C1CCCN(c2cccnn2)C1 (centres undefined) | 8.25% |
| CCOc1ncnc2c1CCN(C(=O)NCc1cccnc1)CC2 | -58.1% |
| CC(NCc1cccnc1)c1ccc(OCC(=O)NC2CC2)cc1 (centres undefined) | -107% |
| COc1cc(N2CCCC3(CCN(c4cccnc4)C3=O)C2)ncn1 (centres undefined) | -14.1% |
| O=C(Cn1nc(-c2ccc(F)cc2)oc1=O)NCc1ccncc1 | -63.3% |
